Test results as given in PubChem BioAssay (EPA / NIEHS).
Values joined by “and” are separate entries in the source; they are usually repeats but may differ in a detail not shown here. Equal values may be shown once. Results filed as inconclusive are left out. Where a structure was tested more than once in an assay, its records may differ in their call. Active and inactive are the calls of the source. The calls were made as follows: active = hit-call score of the fitted dose curve at least 0.9, where 1 is the maximum; inconclusive = response in the unintended direction; inactive = score below 0.9.

Tests used:
[1] = ArunA_CellTiter_hNC: Viability Assessment in the ArunA Biomedical's Oris Neural Crest (hNC) Cell Migration Assay (AID 2283752)
Summary of the method: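 Human H9-derived neural crest stem cells were plated at 60,000 per well on Matrigel in growth medium with LIF and bFGF, incubated 16 h at 37C, then exposed to chemical for 72 h. Viability was read with CellTiter Aqueous One as loss of signal versus DMSO.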

[2] = ArunA_CellTiter_hNP: Viability Assessment in the ArunA Biomedical's Oris Neural Crest (hNC) Cell Migration Assay (AID 2283753)
Summary of the method: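 H9-derived hNP1 neuroprogenitors, 60,000/well on Matrigel, cultured 16 h, then 72 h chemical exposure in test medium. Cell titer via CellTiter Aqueous One; positive-direction fit vs DMSO.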

[3] = ArunA_Migration_hNP: ArunA Biomedical's Oris Neuroprogenitor (hNP) Cell Migration Assay (AID 2283754)
Summary of the method: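 Human H9-derived hNP1 neuroprogenitors on Matrigel with LIF/bFGF, plated around seeding stoppers for 16 h at 37C; stoppers removed at start of 72 h chemical exposure. Calcein-AM staining, fluorescence 494/517 nm in detection zone; loss-of-signal vs DMSO; cytochalasin D control.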

[4] = ArunA_Migration_hNC: ArunA Biomedical's Oris Neural Crest (hNC) Cell Migration Assay (AID 2283755)
Summary of the method: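 Human H9-derived neural crest stem cells, 60,000/well on Matrigel, 16 h at 37C, then 72 h chemical exposure after seeding-stopper removal. Migration into detection zone read as calcein-AM fluorescence (ex494/em517), relative to DMSO.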

[5] = ArunA_NOG_NucleusCount: ArunA Biomedical's Neurite Outgrowth (NOG) Assay for Nucleus Count (AID 2283756)
Summary of the method: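 Human H9-derived differentiated neurons were exposed for 48 h right after seeding. Hoechst-stained nuclei gated by size and intensity were counted by automated high-content imaging as viable neurons. Loss of signal vs DMSO.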

[6] = ArunA_NOG_NeuriteLength: ArunA Biomedical's Neurite Outgrowth (NOG) Assay for Neurite Length (AID 2283757)
Summary of the method: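 Differentiated human H9-derived neurons were exposed for 48 h from seeding, then stained with Hoechst and βIII-tubulin. Automated high-content imaging gave total neurite length per valid neuron, counting processes >10 um. Loss of signal was scored versus DMSO.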

[7] = ArunA_NOG_NeuritesPerNeuron: ArunA Biomedical's Neurite Outgrowth (NOG) Assay for Neurites Per Neuron (AID 2283758)
Summary of the method: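 Differentiated human H9-derived neurons exposed to chemicals for 48 h from seeding, then stained with Hoechst and βIII-tubulin/DyLight 488. Automated imaging counted neurites (processes >10 um) per valid neuron; loss of signal versus DMSO scored.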

[8] = ArunA_NOG_BranchPointsPerNeurite: ArunA Biomedical's Neurite Outgrowth (NOG) Assay for Branch Points Per Neurite (AID 2283759)
Summary of the method: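 Automated image analysis traced neurites (processes >10 um) from valid cell bodies after Hoechst and βIII-tubulin staining. hNN cells from H9 embryonic stem cells, 48 h exposure. Fitted bidirectionally against DMSO.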

[9] = tested on: zebrafish Estrogen Receptor (ESR2B), gene 317733; experiment: ATG_zfER2b_XSP1: Attagene TRANS-FACTORIAL Multi-Species (XSP1) HepG2 Assay for zebrafish Estrogen Receptor (ESR2B) (AID 2283773)
Summary of the method: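 Gain-of-signal endpoint relative to DMSO: reporter transcript levels quantified by RT-PCR and capillary electrophoresis after 24 h compound exposure of HepG2 cells expressing a zebrafish ER2b-Gal4 chimera.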

[10] = tested on: frog Estrogen Receptor (ESR2), gene 100174814; experiment: ATG_frER2_XSP1: Attagene TRANS-FACTORIAL Multi-Species (XSP1) HepG2 Assay for frog Estrogen Receptor (ESR2) (AID 2283774)
Summary of the method: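 Transactivation of an exogenous receptor-Gal4 fusion is tracked in transfected HepG2 cells via induced reporter transcript levels. After 24 h treatment, RT-PCR with capillary electrophoresis quantifies signal gain over DMSO.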

[11] = tested on: frog Estrogen Receptor (ESR1), gene 398734; experiment: ATG_frER1_XSP1: Attagene TRANS-FACTORIAL Multi-Species (XSP1) HepG2 Assay for frog Estrogen Receptor (ESR1) (AID 2283777)
Summary of the method: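 Human hepatoma HepG2 cells carried transiently transfected multiplexed Gal4-driven reporters and were exposed to test chemicals for 24 hours. Transcripts were quantified by fluorescent RT-PCR with capillary electrophoresis, referenced to DMSO.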

[12] = tested on: zebrafish Estrogen Receptor (ESR2A), gene 317734; experiment: ATG_zfER2a_XSP1: Attagene TRANS-FACTORIAL Multi-Species (XSP1) HepG2 Assay for zebrafish Estrogen Receptor (ESR2A) (AID 2283778)
Summary of the method: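 Cells were transfected, dosed for 24 h, then total RNA was isolated. After oligo(dT) reverse transcription, reporter sequences were amplified, FAM-labelled by primer extension, digested with HpaI and sized by capillary electrophoresis; DMSO served as baseline.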

[13] = target: chicken Estrogen Receptor (ESR1), ESR1 (gene 396099) (UniProt P06212); experiment: ATG_chERa_XSP1: Attagene TRANS-FACTORIAL Multi-Species (XSP1) HepG2 Assay for chicken Estrogen Receptor (ESR1) (AID 2283779)
Summary of the method: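 Human liver HepG2, transient MRTU transfection (NR-Gal4 chimeras, GAL4-UAS reporters); 24 h compound exposure; 3 nM 6-alpha-fluorotestosterone in medium. Total RNA → RT-PCR → 6-FAM primer extension → HpaI → CE. Positive direction vs DMSO baseline.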

[14] = tested on: turtle Estrogen Receptor (ESR1), gene 101933533; experiment: ATG_trERa_XSP1: Attagene TRANS-FACTORIAL Multi-Species (XSP1) HepG2 Assay for turtle Estrogen Receptor (ESR1) (AID 2283781)
Summary of the method: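 Activity was taken as gain of reporter transcript over DMSO controls. HepG2 cells carrying GAL4-UAS-driven reporters were exposed for 24 h before RNA was extracted and reporter sequences were measured by fluorescence after capillary separation.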

Measured: AC50

Chain of chicken Estrogen Receptor (ESR1), ESR1 (gene 396099) (P06212 whole entry, looked up, the tested form may be a part): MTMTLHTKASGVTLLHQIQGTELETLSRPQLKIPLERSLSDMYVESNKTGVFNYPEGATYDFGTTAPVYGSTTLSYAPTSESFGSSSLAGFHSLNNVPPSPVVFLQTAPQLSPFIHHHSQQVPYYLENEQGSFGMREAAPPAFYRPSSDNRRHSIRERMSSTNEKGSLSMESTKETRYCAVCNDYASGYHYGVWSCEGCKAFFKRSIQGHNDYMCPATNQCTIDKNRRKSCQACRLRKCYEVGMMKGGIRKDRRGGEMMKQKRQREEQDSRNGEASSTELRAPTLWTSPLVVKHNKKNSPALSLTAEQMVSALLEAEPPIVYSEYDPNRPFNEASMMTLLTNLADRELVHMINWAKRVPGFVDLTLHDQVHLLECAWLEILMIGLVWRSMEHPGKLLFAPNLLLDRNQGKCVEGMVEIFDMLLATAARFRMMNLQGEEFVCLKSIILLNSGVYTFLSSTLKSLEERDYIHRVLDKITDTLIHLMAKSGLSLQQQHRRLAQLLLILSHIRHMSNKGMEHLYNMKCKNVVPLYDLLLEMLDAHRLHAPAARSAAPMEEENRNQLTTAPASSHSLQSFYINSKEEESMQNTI

OCC(CO)(CBr)CBr
inactive: [1] | [2] | [3] | [4] | [5]

O=C(CCCN1CCC(O)(c2ccc(Cl)cc2)CC1)c1ccc(F)cc1
active: [2] 12400 nM | [3] 50 µM and 61.7 nM | [4] 5340 nM | [5] 78900 nM | [6] 78100 nM | [7] 77900 nM | [8] 73300 nM
inactive: [1] | [4]

C[C@]12CC[C@@H]3c4ccc(O)cc4CC[C@H]3[C@@H]1C[C@@H](O)[C@@H]2O
active: [9] 14.3 nM | [10] 27.9 nM | [11] 27.9 nM | [12] 15.7 nM | [13] 22.7 nM | [14] 17.2 nM
